HCV inh – blocks hepatitis C virus; Potency, µM (highest dose often 41.8 µM), for inactives: top-dose activity change, negative = inhibition, actives largely listed as inhibitors; AID 651820; 340,000 tested, 3.4% active; Huh7.5.1 HCVcc-Cre infection, luciferase reporter, 44 h; further: potency means the concentration at half of the fitted maximal effect
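Reporter virus HCVcc-Cre (~0.5 moi) infects cells exposed to compound; seeding density 1,000 cells/well with 4 h settling beforehand. Luminescence, 15 sec read, taken 44 h post-infection following a 15 min RT substrate incubation.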
HCMV antiviral – human cytomegalovirus inhibition | activity change, negative = inhibition, % at 57.5 µM | 410,000 tested, 4.5% active | HFF cells, HCMV-luciferase reporter, 72 h; hits give low values; in the data active means activity change below about -60%; inconclusive means no clear call, values can overlap the other calls; inactive means above about -39%
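Compounds were evaluated in HFFs infected with an HCMV luciferase reporter virus (MOI 1 PFU/cell). Luciferase in lysates collected 72 h post infection served as the replication measure.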
FMDV inh – antivirals against foot and mouth disease virus | Potency, µM (highest dose often 57.9 µM), for inactives: top-dose activity change, negative = inhibition, hits mostly inhibitors | FMDV antiviral cell-based qHTS | 410,000 tested, 1.2% active | AID 1159524; calls by dose curve; tested in HEK293T cells; further: read-out not given here; potency means the concentration at half of the fitted maximal effect; nearly all actives have a fitted effect of over 45% in size
VACV mCherry inh – inhibitors of vaccinia virus infection (mCherry reporter signal); Vaccinia virus mCherry reporter infection, fluorescence; Potency, µM (series often up to 36.5 µM), without a hit: at the highest dose activity change, negative = inhibition, hits mostly inhibitors; AID 720579; 310,000 tested, 0.63% active; calls by dose curve; tested in A549 cells; further: potency means the concentration at half of the fitted maximal effect; nearly all actives have a fitted effect of over 35% in size
Sm TGR block – inhibitors of Schistosoma mansoni thioredoxin glutathione reductase | 360,000 tested, 3% active | Q962Y6 | AID 485364 | Potency, µM (series often up to 114 µM), for the others: top-dose activity change, negative = inhibition, hits mostly inhibitors | purified TGR, DTNB reduction, TNB absorbance 405 nm; further: potency means the concentration at half of the fitted maximal effect; nearly all actives have a fitted effect of over 60% in size
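First, TGR (20 nM dispensed) and NADPH were mixed with compound. Second, a 15 min room-temperature incubation followed. Third, further NADPH and then DTNB were added to start the reaction. Finally, TNB absorbance was monitored kinetically.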
Vaccinia Venus – inhibitors of vaccinia virus (Venus reporter) | Potency, µM (series often up to 36.5 µM), inactives show at the highest dose activity change, negative = inhibition, usual class: inhibitors | 330,000 tested, 0.46% active | Vaccinia virus Venus reporter expression, fluorescence; calls by dose curve; tested in A549 cells; further: potency means the concentration at half of the fitted maximal effect; nearly all actives have a fitted effect of over 30% in size
* hit, by the source's call; i = inactive; ? = inconclusive; . = no result given; [ ] = another dose, or the depositor's remark. Rows were chosen to be rich in hits. Some 9.3% of all compounds tested hit in one or more screens of this group. Unless noted, the call rests on the fitted dose curve; in most records, active means well fitted curve in the direction sought with a large enough effect; inconclusive means small, poorly fitted or top-dose-only effect, or another doubt; inactive means no such curve, though single readings can be large; an effect the other way counts as inactive or inconclusive. On the % scale 0 is the no-effect control and ±100 the full control effect.

SMILES | HCV inh | HCMV antiviral | FMDV inh | VACV mCherry inh | Sm TGR block | Vaccinia Venus
COc1ccc(-n2ncc3c(N(C)C4CCCCC4)ncnc32)cc1 | 7% | -88* | 10µM* | ? | 4% | -22%
CCOC(=O)/C(C#N)=C/c1cc2ccccc2nc1N1CCCCC1 | ? | -35 | 0% | i | 3% | 0%
COc1ccc2oc(C(=O)OCC(=O)N(Cc3ccccc3)C(C)C)c(C)c2c1 | 26% | -32 | -4% | i | -21% | -22%
CCOc1ccc2[nH]c(=O)c(CN(CCO)C(=O)c3ccc(Br)cc3)cc2c1 | -4% | -16 | -18% | i | -5% | -11%
O=C(Nc1ccc2nc3n(c(=O)c2c1)CCCCC3)c1cc([N+](=O)[O-])ccc1F | ? | -72* | 32µM* | . | -10% | .
COCCNC(=S)Nc1ccc2nc(N3CCN(C)CC3)cc(C)c2c1 | -7% | 71 | -17% | -15% | 40µM* | -23%
COc1ccc(/C=C/C(=O)NC(=S)NCCc2ccc(OC)c(OC)c2)cc1 | ? | -62* | ? | ? | 3% | ?
O=C(CCN1CCN(Cc2ccccc2)CC1)NNC(=O)Cc1ccc(Cl)c(Cl)c1 | ? | -11 | -24% | 28µM* | 1% | ?
COc1cc2c(C#CCCO)c(-c3ccsc3)oc(=O)c2cc1OC | 10µM* | 0 | -28% | -10% | . | ?
O=C(c1cn(Cc2ccccc2)nc1-c1ccccc1)N1CCN(c2ccccn2)CC1 | ? | -16 | 25% | . | 4% | .
CCOC(=O)NC1Cc2ccccc2C1Sc1ccccn1 (stereo unspecified) | 1% | 79 | -25% | . | 1% | .
O=C(CSc1cn(CCNC(=O)c2ccccc2)c2ccccc12)NCC1CCCO1 (stereo unspecified) | ? | -28 | -9% | . | -1% | .
Cc1ccc2c(c1)c1ccc3c(c1n2C)C(=O)C=CC3=O | 11µM* | ? | 32µM* | . | 2.5µM* | .
CC(C)c1ccc(NC(=O)c2cc(S(=O)(=O)N3CCCC3)c[nH]2)cc1 | ? | -77* | -17% | -28% | 8% | -28%
Cc1cccc(NC(=O)Cn2cnc3c(cnn3-c3ccc(F)cc3)c2=O)c1C | -5% | -39 | -17% | -26% | -6% | -25%
Cc1csc(NC(=O)c2cccn2C)n1 | 1% | 78 | . | i | 1% | -8%
CCS(=O)(=O)N1CCN(c2ccc([N+](=O)[O-])c(NC(C)c3ccccc3)c2)CC1 (stereo unspecified) | ? | ? | -23% | . | -1% | -5%
C=CC[C@H](CC(=O)N(CCO)Cc1ccccc1)C(=O)N[C@H](COC(=O)[C@@H](CC=C)Cc1ccc(F)cc1)Cc1ccccc1 | 10µM* | 94 | ? | ? | . | ?
Cc1onc(-c2ccccc2Cl)c1C(=O)N1CCN(c2nc3ccccc3s2)CC1 | ? | -26 | ? | ? | 0% | ?
COCCN(C(=O)COC(=O)/C=C/c1ccc(C(F)(F)F)cc1)c1c(N)n(Cc2ccccc2)c(=O)[nH]c1=O | -4% | -11 | -29% | 13µM* | 7% | ?
O=C(C1CC1)N1N=C(c2ccc(F)cc2)CC1(O)C(F)(F)F (stereo unspecified) | -14% | -3 | -19% | -16% | 4% | -12%
Cc1noc(C)c1CSCC(=O)Nc1cc(S(=O)(=O)N2CCOCC2)ccc1OCC(F)(F)F | -17% | -15 | 3% | -14% | -1% | -17%
O=C(CCn1cccc1)N1CCc2ccccc21 | 4% | 5 | 35% | . | 25µM* | -25%
S=C1NCN(Cc2ccccc2)CN1C1CCCCC1 | -3% | -17 | -6% | -24% | 0% | -17%
CC(=O)c1c(C)[nH]c(C(=O)Nc2nc(-c3ccc(-c4ccccc4)cc3)cs2)c1C | ? | -39 | 11µM* | i | 3% | -18%
SMILES | HCV inh | HCMV antiviral | FMDV inh | VACV mCherry inh | Sm TGR block | Vaccinia Venus
COc1cc(CCC(=O)NCC2CCCO2)cc(OC)c1OC (stereo unspecified) | 1% | -1 | 3% | -14% | 12% | -5%
NC(=O)c1cc(Sc2ccccc2)nc2ccccc12 | -16% | -38 | -13% | i | . | -18%
O=C(O)C1CN(c2ncccc2[N+](=O)[O-])C1 | ? | -18 | -6% | i | 0% | -2%
CCOc1ccc(NS(=O)(=O)c2cc3c(cc2C)N(C)CCO3)cc1 | ? | 12 | 31% | ? | 4% | -20%
O=C(Nc1ccc(S(=O)(=O)N2CCOCC2)cc1)c1ccc(F)cc1 | -3% | -9 | -12% | 9% | -4% | 1%
O=c1c2ccccc2[nH]c(=S)n1CCCN1CCN(c2ccccc2F)CC1 | ? | -63* | -13% | . | -2% | .
CCn1nc(C(=O)Nc2nc3ccc(C)cc3s2)c2ccccc2c1=O | 32µM* | -24 | . | -9% | -5% | -1%
O=C(CSc1nnc(-c2ccccn2)o1)Nc1ccccc1 | -3% | 43 | 3% | -17% | . | -12%
O=[N+]([O-])c1cnc(Sc2ccncn2)s1 | 7.1µM* | -99* | 40µM* | . | 0.32µM* | .
Cc1ccc(-c2cc(C(F)F)nc(S(C)(=O)=O)n2)cc1 | ? | -7 | 32µM* | -1% | -18% | -4%
CCCCNC(=O)N(O)C1N(/N=C/c2ccco2)C(=S)SC1(C)C (stereo unspecified) | -20% | 10 | 27% | . | 28µM* | .
Cc1ccc2[nH]c3c(=O)n(CC(=O)N4CCN(c5cccc(C(F)(F)F)c5)CC4)ncc3c2c1 | . | -10 | -16% | 1% | 6% | -6%
Cc1cccc(C2CC(=O)Oc3c2c(=O)oc2ccccc32)c1 (stereo unspecified) | . | 5 | -6% | -4% | 0% | -11%
COc1cc(OC)c(OC)cc1CNc1cc(C)ccc1OC | ? | ? | -2% | -23% | 40µM* | ?
CN(c1ccc(C(=O)N2CCCCCC2)cc1)S(=O)(=O)c1ccc(Cl)cc1 | . | -74* | ? | -6% | 12% | -21%
Cc1ccnc(NC(=O)c2cccc(S(=O)(=O)N3CCN(c4ccccc4)CC3)c2)c1 | ? | 25 | ? | ? | -2% | -8%
COc1ccc2ccccc2c1CN1CCN(C(=O)c2ccccc2)CC1 | ? | 32 | ? | . | 28µM* | ?
Cc1ccc(S(=O)(=O)N(CC(=O)N2CCCCCC2)c2ccccc2F)cc1 | 11% | -62* | 29% | i | 8% | -8%
COc1cccc(C(=O)Nc2ccc(Oc3cccc(C(F)(F)F)c3)nc2)c1 | 7.1µM* | -74* | -23% | i | 0% | ?
Cc1ccc(-c2nnc(Nc3ccc4c(c3)OCO4)c3ccccc23)cc1S(N)(=O)=O | ? | -73* | 37% | ? | 4% | -18%
O=C(NCCCN1CCCC1)c1ccc(Cn2c(=S)[nH]c3ccc(Br)cc3c2=O)cc1 | . | -18 | . | . | 45µM* | .
